Targets with a hit are over-represented here; the source holds about 7,900 in all. About 0.6% of all pairs of compound and target were hits.

UniProt P01116, sequence (P01116 whole entry, looked up): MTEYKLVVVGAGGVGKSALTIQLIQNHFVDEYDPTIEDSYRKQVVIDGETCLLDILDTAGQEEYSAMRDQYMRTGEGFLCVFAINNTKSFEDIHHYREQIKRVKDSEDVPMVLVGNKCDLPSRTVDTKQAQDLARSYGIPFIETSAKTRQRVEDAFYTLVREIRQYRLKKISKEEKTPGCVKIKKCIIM
UniProt Q9H9P8, sequence (Q9H9P8 whole entry, looked up): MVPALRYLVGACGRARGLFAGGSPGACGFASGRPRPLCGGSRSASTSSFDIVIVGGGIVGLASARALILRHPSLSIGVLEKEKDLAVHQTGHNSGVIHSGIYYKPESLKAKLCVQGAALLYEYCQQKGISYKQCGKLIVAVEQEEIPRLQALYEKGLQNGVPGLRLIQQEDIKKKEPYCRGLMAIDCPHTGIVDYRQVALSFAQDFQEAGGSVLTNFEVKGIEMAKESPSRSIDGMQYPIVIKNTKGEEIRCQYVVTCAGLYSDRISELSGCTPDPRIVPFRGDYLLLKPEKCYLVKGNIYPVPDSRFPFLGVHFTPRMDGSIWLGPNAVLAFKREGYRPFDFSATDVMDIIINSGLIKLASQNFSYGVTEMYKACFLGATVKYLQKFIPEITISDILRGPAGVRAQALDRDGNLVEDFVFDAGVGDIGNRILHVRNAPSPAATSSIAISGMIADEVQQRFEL
UniProt Q9H0C8, sequence (Q9H0C8 whole entry, looked up): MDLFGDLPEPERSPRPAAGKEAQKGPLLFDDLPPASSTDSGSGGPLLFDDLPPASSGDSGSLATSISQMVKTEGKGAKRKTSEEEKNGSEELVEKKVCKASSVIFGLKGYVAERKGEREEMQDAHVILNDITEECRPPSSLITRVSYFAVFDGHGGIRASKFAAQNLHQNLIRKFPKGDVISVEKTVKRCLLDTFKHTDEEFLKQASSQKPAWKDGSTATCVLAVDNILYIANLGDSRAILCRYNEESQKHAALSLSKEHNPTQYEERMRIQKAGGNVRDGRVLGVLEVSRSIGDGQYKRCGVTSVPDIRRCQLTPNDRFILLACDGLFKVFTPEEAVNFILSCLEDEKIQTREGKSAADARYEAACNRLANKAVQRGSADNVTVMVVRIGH
UniProt Q16891, sequence (Q16891 whole entry, looked up): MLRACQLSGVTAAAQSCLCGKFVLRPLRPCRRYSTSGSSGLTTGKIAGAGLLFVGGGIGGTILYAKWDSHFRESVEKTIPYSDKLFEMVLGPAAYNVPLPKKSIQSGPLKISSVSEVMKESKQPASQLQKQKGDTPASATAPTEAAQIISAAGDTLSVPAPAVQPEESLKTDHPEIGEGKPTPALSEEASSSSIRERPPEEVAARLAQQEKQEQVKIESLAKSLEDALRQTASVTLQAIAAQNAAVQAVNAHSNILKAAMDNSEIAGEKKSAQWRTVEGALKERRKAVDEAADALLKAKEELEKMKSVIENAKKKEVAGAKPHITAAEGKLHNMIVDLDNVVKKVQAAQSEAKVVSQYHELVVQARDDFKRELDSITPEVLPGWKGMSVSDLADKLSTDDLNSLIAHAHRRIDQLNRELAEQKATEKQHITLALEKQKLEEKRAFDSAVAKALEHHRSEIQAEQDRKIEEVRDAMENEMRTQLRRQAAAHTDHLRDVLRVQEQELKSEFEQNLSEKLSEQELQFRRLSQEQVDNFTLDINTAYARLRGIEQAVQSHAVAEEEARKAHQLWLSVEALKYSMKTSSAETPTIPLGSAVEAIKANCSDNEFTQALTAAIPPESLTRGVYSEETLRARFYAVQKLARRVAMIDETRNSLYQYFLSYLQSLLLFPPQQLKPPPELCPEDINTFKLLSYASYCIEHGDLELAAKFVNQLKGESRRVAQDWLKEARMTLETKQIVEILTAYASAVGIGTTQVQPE
UniProt O43318, sequence (O43318 whole entry, looked up): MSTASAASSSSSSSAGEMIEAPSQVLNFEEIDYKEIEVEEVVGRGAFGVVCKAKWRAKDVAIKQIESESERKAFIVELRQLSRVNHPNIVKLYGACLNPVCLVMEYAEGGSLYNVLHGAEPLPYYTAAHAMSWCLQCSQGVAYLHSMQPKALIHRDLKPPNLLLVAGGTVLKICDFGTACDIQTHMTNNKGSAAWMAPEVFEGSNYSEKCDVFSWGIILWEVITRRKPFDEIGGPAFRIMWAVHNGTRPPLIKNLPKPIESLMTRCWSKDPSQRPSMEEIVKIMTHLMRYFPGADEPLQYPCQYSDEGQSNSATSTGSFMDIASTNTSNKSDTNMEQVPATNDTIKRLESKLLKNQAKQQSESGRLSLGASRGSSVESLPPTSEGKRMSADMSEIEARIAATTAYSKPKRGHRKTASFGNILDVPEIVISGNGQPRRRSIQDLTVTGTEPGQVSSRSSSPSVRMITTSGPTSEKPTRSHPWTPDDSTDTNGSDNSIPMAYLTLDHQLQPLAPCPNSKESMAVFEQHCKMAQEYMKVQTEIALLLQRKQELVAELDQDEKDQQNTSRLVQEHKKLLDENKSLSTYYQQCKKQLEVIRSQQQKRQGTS
UniProt Q8IWA4, sequence (Q8IWA4 whole entry, looked up): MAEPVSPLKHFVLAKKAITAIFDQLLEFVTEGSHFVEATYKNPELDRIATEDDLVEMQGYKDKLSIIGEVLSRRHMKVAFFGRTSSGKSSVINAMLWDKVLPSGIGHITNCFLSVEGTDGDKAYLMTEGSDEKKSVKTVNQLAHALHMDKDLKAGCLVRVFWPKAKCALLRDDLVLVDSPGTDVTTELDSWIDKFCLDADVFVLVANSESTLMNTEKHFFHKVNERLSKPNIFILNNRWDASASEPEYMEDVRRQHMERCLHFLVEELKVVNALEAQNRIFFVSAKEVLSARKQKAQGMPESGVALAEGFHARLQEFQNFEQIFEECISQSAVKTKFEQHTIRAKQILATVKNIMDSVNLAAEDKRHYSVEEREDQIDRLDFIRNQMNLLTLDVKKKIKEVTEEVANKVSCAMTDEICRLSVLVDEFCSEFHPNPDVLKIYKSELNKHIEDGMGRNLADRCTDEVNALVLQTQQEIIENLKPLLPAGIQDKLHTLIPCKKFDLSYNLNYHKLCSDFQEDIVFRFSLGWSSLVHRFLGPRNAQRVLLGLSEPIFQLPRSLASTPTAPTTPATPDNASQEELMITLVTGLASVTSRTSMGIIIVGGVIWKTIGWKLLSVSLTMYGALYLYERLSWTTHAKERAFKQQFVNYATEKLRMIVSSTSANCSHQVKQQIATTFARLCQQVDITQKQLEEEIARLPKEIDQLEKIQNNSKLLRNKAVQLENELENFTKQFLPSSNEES
UniProt Q6N075, sequence (Q6N075 whole entry, looked up): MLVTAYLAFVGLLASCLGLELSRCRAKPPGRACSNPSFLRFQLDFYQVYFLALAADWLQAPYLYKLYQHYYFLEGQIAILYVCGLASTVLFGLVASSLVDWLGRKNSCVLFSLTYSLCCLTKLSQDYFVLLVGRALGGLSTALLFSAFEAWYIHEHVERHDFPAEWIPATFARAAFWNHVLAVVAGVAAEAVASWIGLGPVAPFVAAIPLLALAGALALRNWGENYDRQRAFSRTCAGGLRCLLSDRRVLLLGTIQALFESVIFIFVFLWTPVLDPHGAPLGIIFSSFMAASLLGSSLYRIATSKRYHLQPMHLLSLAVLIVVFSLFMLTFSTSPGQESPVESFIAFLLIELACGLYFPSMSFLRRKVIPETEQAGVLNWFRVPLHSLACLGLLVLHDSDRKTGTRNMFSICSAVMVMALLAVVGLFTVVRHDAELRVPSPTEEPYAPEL
UniProt P32019, sequence (P32019 whole entry, looked up): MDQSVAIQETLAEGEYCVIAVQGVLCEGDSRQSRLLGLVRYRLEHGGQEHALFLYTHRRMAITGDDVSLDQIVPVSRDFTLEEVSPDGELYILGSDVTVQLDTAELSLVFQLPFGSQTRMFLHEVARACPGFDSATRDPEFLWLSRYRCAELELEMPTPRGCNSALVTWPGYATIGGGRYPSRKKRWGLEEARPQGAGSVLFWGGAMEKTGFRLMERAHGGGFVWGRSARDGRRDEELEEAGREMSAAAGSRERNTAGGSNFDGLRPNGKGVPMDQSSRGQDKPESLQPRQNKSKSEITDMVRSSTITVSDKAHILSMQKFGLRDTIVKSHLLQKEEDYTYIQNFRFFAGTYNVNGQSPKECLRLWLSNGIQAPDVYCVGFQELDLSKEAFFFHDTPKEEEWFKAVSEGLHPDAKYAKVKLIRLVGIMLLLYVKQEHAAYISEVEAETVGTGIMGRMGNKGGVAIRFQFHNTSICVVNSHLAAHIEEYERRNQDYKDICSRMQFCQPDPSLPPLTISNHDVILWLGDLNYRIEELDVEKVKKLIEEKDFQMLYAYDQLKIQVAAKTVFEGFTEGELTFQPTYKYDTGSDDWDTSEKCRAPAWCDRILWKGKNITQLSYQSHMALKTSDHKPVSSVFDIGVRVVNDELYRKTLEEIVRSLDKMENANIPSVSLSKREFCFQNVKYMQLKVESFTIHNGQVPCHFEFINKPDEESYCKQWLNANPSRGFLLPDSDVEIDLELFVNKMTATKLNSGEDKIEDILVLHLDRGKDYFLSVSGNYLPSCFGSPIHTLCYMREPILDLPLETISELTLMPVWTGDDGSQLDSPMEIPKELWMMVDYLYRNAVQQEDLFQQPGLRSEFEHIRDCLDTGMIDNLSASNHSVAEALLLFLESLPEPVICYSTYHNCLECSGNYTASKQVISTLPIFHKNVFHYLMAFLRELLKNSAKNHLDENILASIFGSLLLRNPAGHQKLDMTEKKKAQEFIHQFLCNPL
UniProt Q8WV07, sequence (Q8WV07 whole entry, looked up): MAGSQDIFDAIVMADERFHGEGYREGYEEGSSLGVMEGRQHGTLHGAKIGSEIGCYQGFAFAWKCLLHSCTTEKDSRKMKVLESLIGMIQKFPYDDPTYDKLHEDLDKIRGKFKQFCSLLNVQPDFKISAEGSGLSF

Compound in this experiment: C=CC(=O)N1CCC[C@@H](n2nc(-c3ccc(Oc4ccccc4)cc3)c3c(N)ncnc32)C1 [ibrutinib]
Description: log2 fold change, soluble protein after heating vs DMSO (PISA); higher = thermal stabilisation; K562 cells, 10 uM, 30 min; active = over 0.2 and 3.5 SD of the protein, either way, in both replicates (recomputed). Put shortly: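 Thermal stability values are relative to control samples and come from duplicates. They are expressed as log2 fold changes. For measurement, K562 cells (2×10^6 cells/mL) received 10 μM compound for 30 min, and aliquots were heated for 3 min over 48°C-58°C, pooled, and extracted at 4°C in PBS with 0.5% NP-40. Soluble protein, the supernatant after 21,000xg for 90 min, was quantified by TMTpro 16plex LC-MS/MS with equalised channel sums.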
As to KPNA6 (UniProt O60684), the log2 fold change is -0.032 (inactive). Take KDM3B (UniProt Q7LBC6): the log2 fold change was -0.04 (inactive). For LMBRD2 (UniProt Q68DH5), the log2 fold change was -0.034 (inactive). In the case of ME2 (UniProt P23368), the log2 fold change was -0.039 (inactive). Consider ILKAP (UniProt Q9H0C8), for which the log2 fold change is -0.016 (inactive). Next, MFN2 (UniProt O95140): 0.03 (inactive); INPP5B (UniProt P32019): -0.048 (inactive).

Consider LARP1 (UniProt Q6PKG0), for which the log2 fold change is 0.009 (inactive).

With MIER1 isoform 12 (UniProt Q8N108), the log2 fold change was -0.012 (inactive).

Consider L2HGDH (UniProt Q9H9P8), for which the log2 fold change was 0.028 (inactive). KRAS isoform 2 (UniProt P01116): the log2 fold change was -0.035 (inactive). With LTO1 (UniProt Q8WV07), the log2 fold change is 0.037 (inactive). As for MFN1 (UniProt Q8IWA4), the figure is -0.009 (inactive). As for IKZF1 (UniProt Q13422), the figure is 0.041 (inactive). As for MAP3K7 (UniProt O43318), the figure is -0.061 (inactive). Consider KIF3A (UniProt Q9Y496), for which the log2 fold change was -0.016 (inactive). For the target IMMT isoform 4 (UniProt Q16891), the log2 fold change was -0.005 (inactive). As for LDLR (UniProt P01130), the log2 fold change was -0.015 (inactive). As to LMNA (UniProt P02545), the log2 fold change was -0.023 (inactive). As for MAGI1 (UniProt Q96QZ7), the figure is 0.057 (inactive); as for MAP3K4 isoform 2 (UniProt Q9Y6R4), 0 (inactive). Consider IWS1 (UniProt Q96ST2), for which the log2 fold change is -0.027 (inactive). As to INTS5 (UniProt Q6P9B9), the log2 fold change was -0.039 (inactive). As for KLHDC4 (UniProt Q8TBB5), the figure is -0.011 (inactive); as for LSS (UniProt P48449), -0.087 (inactive); as for MAN2B2 (UniProt Q9Y2E5), -0.079 (inactive). Next, KHDC4 (UniProt Q7Z7F0): 0.025 (inactive); MCCC2 (UniProt Q9HCC0): 0.019 (inactive). For the target MAPKAPK5 (UniProt Q8IW41), the log2 fold change was -0.003 (inactive). Consider JMJD6 isoform 3 (UniProt Q6NYC1), for which the log2 fold change was -0.011 (inactive). Next, LARP4B (UniProt Q92615): 0.007 (inactive); LEO1 (UniProt Q8WVC0): 0.026 (inactive). For KDM1A isoform 2 (UniProt O60341), the log2 fold change was 0.014 (inactive). In the case of MFSD5 isoform 2 (UniProt Q6N075), the log2 fold change is -0.016 (inactive). As for ITIH4 (UniProt Q14624), the figure is 0.147 (inactive); as for LARP4 isoform 4 (UniProt Q71RC2), 0.037 (inactive); as for LTV1 (UniProt Q96GA3), -0.009 (inactive). Turning to LIAS (UniProt O43766), the log2 fold change is 0.005 (inactive).

Source of the values: the supplement of paper PMC10849652.
